# High-throughput results as filed in PubChem.
# BAZ2B inh: blocks human BAZ2B; Q9UIF8; AlphaScreen BAZ2B-H3K14Ac peptide displacement; Potency, µM (titrated, usually from 114 µM), without a hit: top-dose activity change, negative = inhibition, actives largely listed as inhibitors; hit rate 4.4% among 360,000; further: potency means the concentration at half of the fitted maximal effect; on the % scale 0 is the no-effect control and ±100 the full control effect; nearly all actives have a fitted effect of over 60% in size
#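 Multi-concentration screen (max 110 uM) measuring displacement of acetylated histone H3 peptide from BAZ2B by AlphaScreen, using 50 nM protein, 50 nM peptide and 10 ug/mL streptavidin donor plus Ni-chelate acceptor beads.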
# JMJD2A Tudor: blocks the human JMJD2A Tudor domain; O75164; AID 504339; AlphaScreen JMJD2A-Tudor / H3K4me3 peptide binding; Potency, µM (top dose mostly 114 µM), for the others: at the highest dose activity change, negative = inhibition, most hits filed as inhibitors; hit rate 4.4% among 390,000; further: potency means the concentration at half of the fitted maximal effect; on the % scale 0 is the no-effect control and ±100 the full control effect; nearly all actives have a fitted effect of over 50% in size
# Six1-Eya2 blk: inhibitors of human Six1/Eya2 interaction; AID 651725; Q15475+O00167; hit rate 0.56% among 360,000; activity change, % (concentration not given with the values); AlphaScreen GST-Six1/His-Eya2 binding, biochemical; stronger effect = lower value; in the data active means activity change below about -65%; inconclusive means mostly about -30% to -63%; further: on the % scale 0 is the no-effect control and ±100 the full control effect
#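 AlphaScreen luminescence read after one hour at 37 °C in darkness. Pin-transferred compounds met GST-Six1 and His-Eya2 protein (5X stock 250 nM/500 nM) plus glutathione donor and Ni-chelate acceptor beads (5X, 50 ug/mL).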
# CtBP-E1A blk: CtBP/E1A binding inhibition; AlphaScreen GST-E1A/His-CtBP binding, 1536-well; stronger effect = lower value; activity change, % (test concentration not listed); hit rate 0.49% among 340,000; AID 651724; in the data active means activity change below about -65%; inconclusive means mostly about -30% to -63%; further: on the % scale 0 is the no-effect control and ±100 the full control effect
#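 AlphaScreen with 125 nM GST-E1A and 125 nM His-CtBP (5X stocks) in Tris pH 8.0, 300 mM NaCl, BSA, Tween 20, TCEP. Compounds preincubated 2 h at 37 deg C, then glutathione donor/nickel acceptor beads added for 1 h at 37 deg C in dark.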
# G9a inh: G9a (human) methyltransferase inhibition | Q96KQ7 | G9a H3K9 monomethylation, AlphaScreen, 2 h | Potency, µM (series often up to 102 µM), for inactives: top-dose activity, negative = inhibition, hits mostly inhibitors | hit rate 8.8% among 350,000 | AID 504332; further: potency means the concentration at half of the fitted maximal effect; on the % scale 0 is the no-effect control and ±100 the full control effect; nearly all actives have a fitted effect of over 75% in size
# Target sequence (Q96KQ7 913-1193 limits assumed): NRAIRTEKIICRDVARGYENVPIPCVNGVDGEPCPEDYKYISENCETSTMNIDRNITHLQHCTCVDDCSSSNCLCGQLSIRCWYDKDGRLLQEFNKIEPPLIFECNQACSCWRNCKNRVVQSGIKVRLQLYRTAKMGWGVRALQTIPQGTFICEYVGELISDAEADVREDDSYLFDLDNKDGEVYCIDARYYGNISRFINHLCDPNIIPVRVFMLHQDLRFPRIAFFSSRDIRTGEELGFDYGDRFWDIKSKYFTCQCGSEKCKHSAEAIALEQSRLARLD
#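 Signal arises when biotinylated H3K9 peptide, once monomethylated, bridges streptavidin donor and antibody-captured acceptor beads. Enzyme at 20 nM was preincubated 15 min with test compounds; peptide 500 nM and SAM 20 uM then reacted for 2 h.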
# HP1b binding inh: blocks HP1-beta chromodomain binding to methylated histone tails; Potency, µM (doses to about 114 µM), for the others: at the top dose activity change, negative = inhibition, usual class: inhibitors; hit rate 0.56% among 390,000; AlphaScreen HP1-beta / biotin-H3K9me3 peptide binding; AID 540317; further: potency means the concentration at half of the fitted maximal effect; nearly all actives have a fitted effect of over 70% in size
# Target sequence (P83916 whole entry, looked up): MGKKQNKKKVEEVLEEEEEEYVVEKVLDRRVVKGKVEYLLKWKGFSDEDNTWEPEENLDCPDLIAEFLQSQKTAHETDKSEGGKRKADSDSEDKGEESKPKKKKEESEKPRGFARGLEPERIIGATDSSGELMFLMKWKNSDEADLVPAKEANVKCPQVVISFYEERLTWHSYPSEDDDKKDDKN
#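 HP1-beta protein (50 nM final) preincubated 30 min at room temperature with biotinylated H3(1-18)K9me3 peptide (50 nM) in PBS pH 7.4, 0.01% Tween-20, then compound added for 30 min. AlphaScreen streptavidin donor/nickel chelate acceptor beads (10 ug/mL final), 30 min dark, luminescence read.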
# Active calls of the source: *; ? = inconclusive; / = no result given; ! = repeats disagree; [ ] = remark or other dose. A selection: hits, their analogues and other compounds. The true share with any hit is near 10%. Unless noted, the call rests on the fitted dose curve; in most records, active means well fitted inhibition curve with a large enough effect; inconclusive means small, poorly fitted or top-dose-only effect; inactive means no such curve, though single readings can be large or run the other way.
SMILES,BAZ2B inh,JMJD2A Tudor,Six1-Eya2 blk,CtBP-E1A blk,G9a inh,HP1b binding inh
Cc1cc(OCCn2c(CCNC(=O)C3CCCCC3)nc3ccccc32)ccc1Cl,-3.1%,-11.4%,/,/,7.2%[59 µM],31.4%
C#CCOCCOCCOCCNc1nc(N2CCN(C(=O)[C@H](CCC(=O)O)n3cc([C@@H](N)[C@H](C)CC)nn3)CC2)nc(N2CCN(C(=O)[C@H](CCC(=O)O)n3cc([C@@H](N)CC(N)=O)nn3)CC2)n1,/,56.2µM*,-8.1,-3.8,/,19.7%
C[C@H](O)[C@@H]1CN2CCc3c([nH]c4ccccc34)[C@@H]2C[C@@H]1N(C)C(=S)Nc1ccc(C#N)cc1,/,/,-1.3,-0.9,/,/
C=CCn1c(C)cc(C(=O)CSc2nc(N)cc(N)n2)c1C,?,-31.2%,-4.5,/,31.6µM*,7.0%
O=C(NCCc1ccccc1)c1cc2ncc(Br)cn2n1,50.1µM*,-25.1%,10.9,0.0,-6.8%[12.7 µM],30.6%
C=C(C)C(=O)Nc1cccc(C2=NOC3(C2)C[C@H](C(N)=O)N(C(=O)c2ccccc2)C3)c1 (stereo partly drawn),44.7µM*,22.4µM*,-15.2,/,?,?
CC(=O)N1CCc2cc(NC(=O)C3(C)CCN3Cc3ccccc3OC(F)F)ccc21 (stereo not drawn),/,/,-9.4,2.8,/,/
CCC(Cc1ccccc1)NC(=O)CSc1ccsc1[N+](=O)[O-] (stereo not drawn),-1.1%,-12.9%,-1.4,-1.7,?,14.6%
C=CCn1c(C(c2ccccc2)c2ccccc2)n[nH]c1=S,-30.5%,-17.7%[57.1 µM],-16.1,-1.4,10µM*,23.1%
Cc1cc([N+](=O)[O-])nn1CC(=O)Nc1sc2c(c1C(N)=O)CCCC2,-25.5%,-25.4%,-12.7,1.0,31.6µM*,-16.9%
O=C(Nc1ccccc1F)c1coc(=O)c(Br)c1,?,?,?,20.5,10.3%[59 µM],4.5%
CN(C)CCN(C(=O)c1ccc(S(=O)(=O)N(C)c2ccccc2)cc1)c1nc2cc3c(cc2s1)OCO3,39.8µM*,?,-13.7,-8.5,35.5µM*,-14.3%
COc1ccc(C2CC(c3ccccc3)=NN2C(=O)COC(=O)c2cccnc2)cc1 (stereo not drawn),-37.3%,-8.1%,4.2,4.0,17.8µM*,38.2%
COc1cc2[nH]c(=O)n(CCCC(=O)N3CCN(c4cccc(C(F)(F)F)c4)CC3)c(=O)c2cc1OC,-25.2%,-33.1%,/,/,-32.2%[59 µM],5.4%
Cc1csc2nc(-c3cccc(NC(=O)c4cccc(F)c4)c3)cn12,-26.5%,-12.3%,/,/,4.1%[59 µM],19.2%[57 µM]
CC(=O)Nc1nc(C)c(-c2csc(Nc3ccc(O)cc3)n2)s1,50.1µM*,50.1µM*,-27.9,?,4.47µM*,?
CCOC(=O)N1CCN(c2c(F)cc3[nH]c(=S)[nH]c3c2Br)CC1,-3.9%,-21.6%,-1.4,-6.9,?,6.5%
CC(CCc1ccccc1)NC(=O)CN1CCN(Cc2ccc(Cl)cc2)C1=O (stereo not drawn),-3.0%,-5.7%,-5.8,-0.7,19.3%,37.1%
N#C/C(=C/c1ccc(O)c(O)c1)C(=O)NCc1ccc(Cl)cc1,35.5µM*,12.6µM*,-10.8,-25.6,11.2µM*,28.2µM*
COC(=O)c1ccc(/C=N/N2CCN(Cc3ccccc3Cl)CC2)cc1,-27.3%,8.91µM*,-8.4,1.9,0.6%,-17.7%
CCOc1cc(/C=N/Nc2nn3cnnc3c3ccccc23)ccc1O,-16.0%,-11.3%,-88.0*,-66.7*,-28.6%,16.6%
O=C(Oc1ccc(C(=S)N2CCCCC2)cc1)c1ccccc1,-15.9%,-20.6%,-25.5,-22.2,35.5µM*,?
Cc1c(C(=O)NN)[nH]c2ccc([N+](=O)[O-])cc12,35.5µM*,-11.8%,-13.2,-7.1,4.9%,28.4%
O=C(COc1ccccc1F)N1CCN(S(=O)(=O)/C=C/c2ccccc2)CC1,5.8%,-11.6%,1.8,0.4,44.7µM*,27.8%
COc1ccc(NC(=O)COC(=O)c2ccc(O)cc2)c([N+](=O)[O-])c1,-21.9%,-22.8%,-12.5,18.1,-29.0%,-11.9%
SMILES,BAZ2B inh,JMJD2A Tudor,Six1-Eya2 blk,CtBP-E1A blk,G9a inh,HP1b binding inh
O=C(N/N=C/c1coc2ccccc2c1=O)c1ccncc1,-13.8%,-7.6%,-1.2,-1.4,16.0%,53.4%
Fc1ccc(-c2nc3nc4ccccc4nc3n2Cc2ccco2)cc1,-16.8%,-16.7%,-2.8,1.6,-44.3%,18.2%
Cc1noc(C)c1NC(=O)N(C)C[C@H]1Oc2c(NC(=O)C3CCCCC3)cccc2C(=O)N([C@H](C)CO)C[C@@H]1C,/,-18.5%,9.6,-3.7,/,22.0%
O=[N+]([O-])c1cccc(C2NCC(c3ccccc3Cl)c3c2[nH]c2ccccc32)c1 (stereo not drawn),35.5µM*,?,-26.6,-19.8,39.8µM*,?
CC1(C2(O)CC(c3ccccc3)ON2)CCCCC1 (stereo not drawn),42.5%,/,/,/,39.8µM*,/
Nc1nc(-c2cc3c(cc2Cl)OCCO3)cs1,?,-22.8%,-3.3,-1.5,14.1µM*,4.9%
Nc1cc(N)cc(-c2nc3ccccc3[nH]2)c1,44.7µM*,?,?,?,22.4µM*,-36.2%
CC(O)CNCCNCc1cccs1 (stereo not drawn),-28.9%,?,2.8,0.0,5.62µM*,16.8%
O=C(O)c1ccc2c3c(cccc13)C(=O)N(c1ccccc1)C2=O,56.2µM*,?,4.5,-1.8,20µM*,?
CCN(C(=O)c1cn(C)c(=O)c2ccccc12)c1cccc(C)c1,-8.0%,-14.3%,/,/,-17.1%[59 µM],33.9%
CC(C)CCC(C)NC(=O)C1CCN(S(=O)(=O)/C=C/c2ccccc2)CC1 (stereo not drawn),-16.0%,-13.7%,-0.1,-3.0,13.0%,4.1%
O=c1cnc2cnc(Oc3cccc(Cl)c3)nc2n1Cc1ccc(F)cc1,/,/,/,/,-4.0%[12.7 µM],/
Cc1ccccc1S(=O)(=O)N1CCN(c2nc(-c3cccs3)nc3ccccc23)CC1,/,-5.4%,/,/,/,32.9%
Clc1cccc(Cl)c1CNCCCSc1ncccn1,-7.6%,-11.0%,1.5,/,/,44.9%
Cc1ccc(Sc2c(C)nn(C(=O)COc3ccc(F)cc3)c2C)cc1,1.3%,24.2%,/,/,-13.0%[59 µM],20.1%
CCN1CCN(C(=O)CS(=O)Cc2nc(-c3ccc(OC)cc3)oc2C)CC1 (stereo not drawn),-5.0%,-4.9%,2.0,-1.4,70.8µM*,/
CCC1(CC)NC(=O)N(CC(=O)Nc2sc3c(c2C(N)=O)CCC3)C1=O,50.1µM*,?,-28.0,-11.8,-2.1%[12.7 µM],5.4%
O=C(CSc1nc2ccccc2c(=O)n1-c1ccccc1)NC(=O)CN1CCCC1=O,79.4µM*,-16.7%,-16.0,-0.5,50.1µM*,-19.7%
Cc1nc(NC(=O)C(C)(C)C)sc1-c1csc(N)n1,/,/,-11.9,-3.2,/,/
Cc1ccsc1/C=N/NC(=O)c1cc(-c2ccncc2)nc2ccccc12,-5.9%,-35.8%,-24.6,-9.9,4.9%[59 µM],0.3%
COc1ccc(N2CCN(C(=O)c3cn(C4CCCC4)c(=O)c4c3c3ccccc3n4C)CC2)cc1,?,14.1µM*,?,?,31.6µM*,?
